Experimental data reported in PubChem BioAssay AID1159580 (chemical genetic matrix, 2015).
Where “and” joins values, the source holds several entries; their conditions need not be identical. Identical values can stand only once. The campaign covered roughly 5,500 compounds. About 2,000 (36%) were called active. About 18% were inconclusive and are not listed. Cut-off read from the data, not from the text of the source: active = normalized growth mostly below about 0.91 (no sharp cut-off); inconclusive = no clear call, values can overlap the other calls; inactive = mostly above about 0.92. The list shows a part of the results.

Assay: chemical genetic growth profiling, strain panel (AID 1159580);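 note: tested at 20 µM; growth read once vehicle control cultures reached saturation at 30 °C; 1 = growth at the plate median or of vehicle wells; lower values mean less growth of the strain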
Details: S. cerevisiae deletion strains, growth OD
[1] = locus YDR150W, strain NUM1, hits give low values
[2] = locus YMR307W, strain GAS1, hits give low values
[3] = locus YNL322C, strain KRE1, hits give low values
[4] = locus YPL241C, strain CIN2, hits give low values

Measured: normalized growth

COc1ccc2c(c1O)-c1c(OC)c(OC)cc3c1[C@H](C2)N(C)CC3
inactive: locus YAL021C, strain ccr4, hits give low values 0.926 | locus YAL026C, strain drs2, hits give low values 0.985 | locus YAL030W, strain snc1, hits give low values 0.989 | locus YBL061C, strain skt5, hits give low values 0.99 | locus YBR009C, strain hhf1, hits give low values 1.01 | locus YBR021W, strain FUR4, hits give low values 1.02 | locus YBR023C, strain chs3, hits give low values 0.988 | locus YBR171W, strain sec66, hits give low values 0.976 | locus YBR229C, strain ROT2, hits give low values 1 | locus YBR231C, strain swc5, hits give low values 0.991 | locus YBR279W, strain paf1, hits give low values 0.978 | locus YCL011C, strain gbp2, hits give low values 0.979 | locus YCL016C, strain dcc1, hits give low values 0.983 | locus YCL029C, strain bik1, hits give low values 1.04 | locus YCL061C, strain MRC1, hits give low values 0.979 | locus YCL069W, strain vba3, hits give low values 0.981 | locus YCR088W, strain abp1, hits give low values 0.975 | locus YDL005C, strain med2, hits give low values 0.982 | locus YDL035C, strain GPR1, hits give low values 1.06 | locus YDL040C, strain nat1, hits give low values 0.982 | locus YDL074C, strain BRE1, hits give low values 1.1 | locus YDL101C, strain DUN1, hits give low values 1.02 | locus YDL185W, strain tfp1, hits give low values 1.03 | locus YDL192W, strain arf1, hits give low values 1.03 | locus YDR001C, strain nth1, hits give low values 0.982 | locus YDR069C, strain doa4, hits give low values 0.989 | locus YDR101C, strain arx1, hits give low values 1.03 | locus YDR137W, strain rgp1, hits give low values 0.983 | [1] 1.01 | locus YDR159W, strain sac3, hits give low values 1 | locus YDR162C, strain NBP2, hits give low values 1.01 | locus YDR195W, strain ref2 0.991 | locus YDR297W, strain sur2, hits give low values 0.974 | locus YDR318W, strain mcm21, hits give low values 1.01 | locus YDR334W, strain swr1, hits give low values 0.951 | locus YDR335W, strain msn5, hits give low values 0.977 | locus YDR388W, hits give low values 1.02 | locus YDR392W, strain spt3, hits give low values 0.931 | locus YDR502C, strain sam2, hits give low values 1.01 | locus YEL003W, strain gim4, hits give low values 0.982 | locus YEL037C, strain rad23, hits give low values 0.988 | locus YEL061C, strain CIN8 (second series), hits give low values 0.987 | locus YEL061C, strain CIN8, hits give low values 1.02 | locus YER015W, strain faa2, hits give low values 0.991 | locus YER016W, strain bim1, hits give low values 0.985 | locus YER110C, hits give low values 1.01 | locus YER111C, strain swi4, hits give low values 0.995 | locus YER155C, strain BEM2 (second series), hits give low values 1.01 | locus YER155C, strain BEM2, hits give low values 1 | locus YER167W, strain BCK2, hits give low values 1.02 | locus YFR010W, strain ubp6, hits give low values 0.987 | locus YGL078C, strain dbp3, hits give low values 1.02 | locus YGL086W, strain mad1, hits give low values 1.04 | locus YGL167C, strain pmr1, hits give low values 0.999 | locus YGL173C, strain kem1, hits give low values 0.975 | locus YGL227W, strain vid30, hits give low values 0.989 | locus YGL240W, strain doc1, hits give low values 0.996 | locus YGL248W, strain PDE1, hits give low values 1.01 | locus YGL253W, strain hxk2, hits give low values 1.01 | locus YGR135W, strain pre9, hits give low values 1 | locus YGR252W, strain gcn5, hits give low values 0.991 | locus YHR013C, strain ard1, hits give low values 0.95 | locus YHR027C, strain rpn1, hits give low values 0.988 | locus YHR030C, strain SLT2, hits give low values 1.02 and 0.976 | locus YHR079C, strain IRE1 (second series), hits give low values 1.01 | locus YHR079C, strain IRE1, hits give low values 0.993 | locus YHR094C, strain hxt1, hits give low values 1.01 | locus YHR129C, strain ARP1, hits give low values 1.03 | locus YHR142W, strain chs7, hits give low values 0.915 | locus YHR200W, strain rpn10, hits give low values 1.04 | locus YIL066C, strain RNR3, hits give low values 1.04 | locus YIL073C, strain SPO22, hits give low values 1.1 | locus YIL125W, strain kgd1, hits give low values 1.01 | locus YIR030C, strain dcg1, hits give low values 1.01 | locus YJL092W, strain hpr5, hits give low values 0.97 | locus YJL095W, strain BCK1 (second series), hits give low values 0.995 | locus YJL095W, strain BCK1, hits give low values 1.03 and 1.01 | locus YJL115W, strain asf1, hits give low values 0.957 | locus YJL129C, strain trk1, hits give low values 0.959 | locus YJL134W, strain LCB3, hits give low values 1.01 | locus YJL154C, strain vps35, hits give low values 0.982 | locus YJL164C, strain tpk1, hits give low values 0.972 | locus YJL166W, strain qcr8, hits give low values 0.987 | locus YJL168C, strain set2, hits give low values 1.03 | locus YJL187C, strain SWE1 (second series), hits give low values 1.03 | locus YJL187C, strain SWE1, hits give low values 0.994 | locus YJR043C, strain POL32, hits give low values 1.03 | locus YJR066W, strain TOR1, hits give low values 0.947 | locus YKL009W, strain mrt4, hits give low values 1.12 | locus YKL068W, hits give low values 1 | locus YKL085W, strain MDH1 (second series), hits give low values 1.01 | locus YKL085W, strain MDH1, hits give low values 1.01 | locus YKL160W, strain elf1, hits give low values 0.965 | locus YKR001C, strain vps1, hits give low values 1.03 | locus YKR026C, strain gcn3, hits give low values 0.981 | locus YKR091W, strain srl3, hits give low values 0.975 | locus YLL001W, strain dnm1, hits give low values 0.986 | locus YLL026W, hits give low values 0.989 | locus YLL041C, strain sdh2, hits give low values 0.975 | locus YLR027C, strain aat2, hits give low values 0.987 | locus YLR039C, strain RIC1, hits give low values 1.09 | locus YLR058C, strain SHM2, hits give low values 1.01 | locus YLR102C, strain apc9, hits give low values 1.02 | locus YLR113W, strain HOG1, hits give low values 1 | locus YLR221C, strain rsa3, hits give low values 0.981 | locus YLR258W, strain gsy2, hits give low values 0.999 | locus YLR262C, strain YPT6 (second series), hits give low values 0.972 | locus YLR262C, strain YPT6, hits give low values 1.1 | locus YLR268W, strain sec22, hits give low values 1.05 | locus YLR320W, strain mms22, hits give low values 1.01 | locus YLR330W, strain CHS5, hits give low values 1.02 | locus YLR342W, strain FKS1 (second series), hits give low values 1.06 | locus YLR342W, strain FKS1, hits give low values 0.986 | locus YLR357W, strain rsc2, hits give low values 1 | locus YLR370C, strain arc18, hits give low values 0.979 | locus YLR371W, strain rom2, hits give low values 1.03 | locus YLR384C, strain iki3, hits give low values 0.996 | locus YLR418C, strain cdc73, hits give low values 1.02 | locus YML016C, strain PPZ1, hits give low values 1.01 | locus YML032C, strain rad52, hits give low values 1.02 | locus YML120C, strain ndi1, hits give low values 0.966 | locus YML124C, strain tub3, hits give low values 1 | locus YMR058W, strain fet3, hits give low values 0.968 | locus YMR078C, strain ctf18, hits give low values 1.02 | locus YMR125W, strain sto1, hits give low values 0.99 | locus YMR129W, hits give low values 1.01 | locus YMR205C, strain PFK2, hits give low values 1.01 | locus YMR223W, strain ubp8, hits give low values 0.994 | locus YMR231W, strain pep5, hits give low values 0.987 | [2] 1.11 | locus YNL067W, strain RPL9B, hits give low values 1.01 | locus YNL071W, strain lat1, hits give low values 0.983 | locus YNL183C, strain NPR1, hits give low values 0.954 | locus YNL209W, strain ssb2, hits give low values 0.983 | locus YNL233W, strain BNI4, hits give low values 1.01 | locus YNL248C, strain rpa49, hits give low values 0.912 | locus YNL250W, strain rad50, hits give low values 1.01 | locus YNL271C, strain bni1, hits give low values 1.03 | locus YNL298W, strain CLA4, hits give low values 1.01 | locus YNL307C, strain MCK1, hits give low values 1.02 | locus YNL322C, strain KRE1 (second series), hits give low values 0.974 | [3] 1.02 | locus YNR049C, strain mso1, hits give low values 0.987 | locus YNR052C, strain pop2, hits give low values 1.02 | locus YOL006C, strain TOP1, hits give low values 1.21 | locus YOL012C, strain htz1 1.07 | locus YOL147C, strain pex11, hits give low values 1.01 | locus YOR001W, strain rrp6, hits give low values 0.955 | locus YOR061W, strain CKA2, hits give low values 1.02 | locus YOR069W, strain VPS5, hits give low values 1.01 | locus YOR070C, strain gyp1, hits give low values 0.989 | locus YOR080W, strain dia2, hits give low values 0.999 | locus YOR083W, strain WHI5, hits give low values 0.943 | locus YOR106W, strain vam3, hits give low values 0.945 | locus YOR136W, strain idh2, hits give low values 1.02 | locus YOR144C, strain elg1, hits give low values 1.01 | locus YOR184W, strain ser1, hits give low values 1.06 | locus YOR231W, strain MKK1, hits give low values 1 | locus YOR265W, strain rbl2, hits give low values 0.984 | locus YOR270C, strain vph1, hits give low values 0.964 | locus YOR290C, strain snf2, hits give low values 0.99 | locus YOR316C, strain cot1, hits give low values 1.04 | locus YPL051W, strain arl3, hits give low values 0.973 | locus YPL078C, strain atp4, hits give low values 0.926 | locus YPL106C, strain sse1, hits give low values 0.972 | locus YPL240C, strain hsp82, hits give low values 0.976 | [4] 1.01 | locus YPL256C, strain CLN2, hits give low values 0.973 | locus YPR119W, strain clb2, hits give low values 1 | locus YPR141C, strain kar3, hits give low values 1 | locus YPR163C, strain tif3, hits give low values 1.02 | locus YPR167C, strain met16, hits give low values 1.04 | strain wtn01, hits give low values 1.07

CCCN1CCOC2c3cc(O)ccc3OCC21 (centres undefined)
inactive: locus YAL040C, strain CLN3, hits give low values 0.983 | locus YCL061C, strain MRC1 (second series), hits give low values 0.993 | [1] 0.988 | locus YDR363W, strain ESC2, hits give low values 0.96 | locus YER002W, strain NOP16, hits give low values 1 | locus YGR229C, strain SMI1, hits give low values 1.03 | locus YJR075W, strain HOC1, hits give low values 1.01 | locus YMR263W, strain SAP30, hits give low values 1 | [2] 1.02 | locus YNL128W, strain TEP1, hits give low values 0.993 | locus YNL175C, strain NOP13, hits give low values 0.984 | locus YNL197C, strain WHI3, hits give low values 0.975 | locus YNL224C, strain SQS1, hits give low values 1 | [3] 0.994 | locus YOR083W, strain WHI5 (second series), hits give low values 0.983 | [4] 0.998
